Results filed as inconclusive are left out. Unmarked numbers belong to inactive results. The source made the active and inactive calls. Calls come from the whole dose curve.

This test is described as follows: VSV-G qHTS counterscreen for inhibitors of MERS-S pseudo-typed particle cell entry. The following applies: VSV-G pseudotyped particle cell entry, luciferase counterscreen; series mostly up to 57.1 µM; activity, negative = inhibition: at the top concentration.
For the compound `COc1cc2nccc(Oc3ccc(NC(=O)C4(C(=O)Nc5ccc(F)cc5)CC4)cc3)c2cc1OC`, the Potency is 15.2 µM (active).
Regarding `Cc1oncc1C(=O)Nc1ccc(C(F)(F)F)cc1`, the “activity, negative = inhibition” value was 0%.
For the compound `CCCCN=C(N)N=C(N)N`, the “activity, negative = inhibition” value was 0.705%.
Turning to `CN1CCCCC1CCN1c2ccccc2Sc2ccc(S(C)=O)cc21` (stereo not drawn), the Potency is 27.1 µM (active).
Still for that read-out and setting: the figure for `Cc1c(N)nc(C(CC(N)=O)NCC(N)C(N)=O)nc1C(=O)NC(C(=O)NC(C)C(O)C(C)C(=O)NC(C(=O)NCCc1nc(-c2nc(C(=O)NCCCN[C@@H](C)c3ccccc3)cs2)cs1)C(C)O)C(O[C@@H]1O[C@@H](CO)[C@@H](O)[C@H](O)[C@@H]1O[C@H]1O[C@H](CO)[C@@H](O)[C@H](OC(N)=O)[C@@H]1O)c1cnc[nH]1` (stereo partly drawn) is 0.764 µM (active); for `Cc1ccc(NC(=O)c2ccc(CN3CCN(C)CC3)cc2)cc1Nc1nccc(-c2cccnc2)n1` it is 17.1 µM (active).
The same measure, in the same setting: the result for `COC(=O)C1=C(C)NC(C)=C(C(=O)OCC(C)C)C1c1ccccc1[N+](=O)[O-]` (stereo not drawn) reads 17.1 µM (active).
Regarding `O=c1ccc2ccccc2o1`, the “activity, negative = inhibition” value was 0%.

The values are drawn from PubChem BioAssay AID1494156 (National Center for Advancing Translational Sciences (NCATS), 2020).
